The supplement of paper PMC9948646
A number with no mark means an inactive call.

Test system: gramicidin D channels in DC22:1PC lipid vesicles (bilayer-modifying potency)
Assay: initial Tl+ fluorescence quench rate relative to no-drug control (NormRate, gramicidin monomer-dimer shift) (ratio (fold of control)); higher = stronger bilayer-modifying effect (equilibrium shifted toward conducting dimers), active = 1.5 or more
Details: 10 µM; lipid concentration 50 µM; temperature: 25 °C
Description: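 Stopped-flow fluorescence quench assay: ANTS-loaded DC22:1PC large unilamellar vesicles doped with gramicidin D (1:2000), 50 µM lipid, equilibrated 10 min with 10 µM drug (0.1% DMSO), mixed with Tl+ quench buffer at 25°C. Initial quench rate (Tl+ influx) was fitted with a modified stretched exponential and normalised to the no-drug control rate (NormRate); duplicates from two independent LUV preparations (triplicates for 7 drugs).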

Row | Structure (SMILES) | initial Tl+ fluorescence quench rate
1 | Nc1c2c(nc3sc4c(c13)CCCC4)CCCC2 | 1.07
2 | C[C@@H]1CO[C@](Cn2cncn2)(c2ccc(Oc3ccc(Cl)cc3)cc2Cl)O1 | 2.49 (active)
3 | Cc1cc(C2=NO[C@@](c3cc(Cl)c(F)c(Cl)c3)(C(F)(F)F)C2)ccc1C(=O)NCc1ccc2c(c1)C(C)(C)OB2O | 4.21 (active)
4 | Cc1cccc(C(=O)Nc2ccnc(N(C)C3CCN(CC(C)C)CC3)c2)c1 | 1.12
5 | O=C1O[C@@H](COc2ccon2)CN1c1cc(F)c(C2=CCN(Cc3ccccc3)CC2)c(F)c1 | 1.31
6 | CO[C@@H]1CN(c2ccc(C#C[C@@]3(O)CN4CCC3CC4)c(Cc3ccccc3)n2)C[C@H]1O | 1.06
7 | CO/C=C(/C(=O)OC)c1ccccc1Oc1cc(Oc2ccccc2C#N)ncn1 | 1.05
8 | CC1(C)OB(O)c2ccc(C3=NO[C@@](c4cc(Cl)c(F)c(Cl)c4)(C(F)(F)F)C3)cc21 | 4.11 (active)
9 | Cc1nn(Cc2ccccc2)c(Cl)c1C(=O)NC1CCCCCC1 | 1.1
10 | Cc1nn(C)c(C)c1NS(=O)(=O)c1c(Cl)cc(-c2ccnc(N3CCNCC3)c2)cc1Cl | 1.38
11 | CCc1nn(C)c(C(=O)NCc2ccc(Oc3ccc(C)cc3)cc2)c1Cl | 2.89 (active)
12 | O=C1O[C@@H](CO)CN1c1cc(F)c(C2=CCN(Cc3ccccc3)CC2)c(F)c1 | 1.13
13 | CO/N=C(\C(=O)OC)c1ccccc1CO/N=C(\C)c1cccc(C(F)(F)F)c1 | 1.36
14 | CC(C)(C)[C@@H](O)[C@H](Oc1ccc(-c2ccccc2)cc1)n1cncn1 | 2.39 (active)
